Some test systems named below: DU-145 prostate; K-562 leukemia; MALME-3M melanoma; MDA-MB-231 breast; SF-268 CNS; SF-295 CNS; SF-539 CNS; UACC-257 melanoma; M14 melanoma; RXF 393 renal.
What all share (assay): NCI-60 one-dose screen, 48 h (100 = growth as untreated, 0 = no growth, -100 = all killed)
Settings in all cases: 10 µM

This is part of a sample that, as a whole, favours compounds with a hit. Of some 83,000 tested, about 20% had one in any assay.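 Treatment: one concentration, 48 hours, 96-well format. Scoring: percent growth, with anything below 10 considered active.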 A number with no mark means an inactive call. Active and inactive are the calls of the source.

`O=C(CNc1nc(-c2ccccc2)cs1)Nc1ccccc1`: the growth with DU-145 prostate is 14.1%; in the experiment with K-562 leukemia, 5.68% (active); in the experiment on MALME-3M melanoma, -61% (active); in the experiment on MDA-MB-231 breast it was -30.7% (active); with SF-268 CNS, 8.59% (active); with SF-295 CNS it was -1.92% (active). For the same compound, the growth in the experiment with SF-539 CNS was -93.7% (active); in the experiment with UACC-257 melanoma, -14.3% (active); in the experiment on M14 melanoma it was -73.8% (active).
Consider `CCCn1c(O)c(N=Nc2nc(-c3cc4ccccc4oc3=O)cs2)c2cc(Br)ccc21`, for which the growth with DU-145 prostate is 101%; with K-562 leukemia it was 110%; in the experiment on MALME-3M melanoma, 88%; in the experiment on MDA-MB-231 breast, 89.2%; with SF-268 CNS it was 89.8%; in the experiment on SF-295 CNS it was 85.3%. For the same compound, the growth was 85% with SF-539 CNS and 107% with UACC-257 melanoma.
Regarding `O=C(CSc1nnc(-c2c[nH]c3ccccc23)n1-c1ccccc1)Nc1ccc(C(=O)/C=C/c2ccccc2Cl)cc1`, the growth in the experiment on DU-145 prostate is 82%; in the experiment with K-562 leukemia, 55.9%; in the experiment with MALME-3M melanoma it was 64.6%; in the experiment with MDA-MB-231 breast, 78%; in the experiment on SF-268 CNS, 66.5%; in the experiment on SF-295 CNS it was 72%. For the same compound, the results for the growth with SF-539 CNS and in the experiment with UACC-257 melanoma were 42.6% and 107%, respectively.
`CN(CCO)c1oc(-c2ccccc2)nc1[P+](c1ccccc1)(c1ccccc1)c1ccccc1`: the growth with DU-145 prostate was 4.07% (active); with K-562 leukemia, 9.88% (active); in the experiment on MALME-3M melanoma, -12% (active); in the experiment with MDA-MB-231 breast it was -6.83% (active); in the experiment on SF-268 CNS, 11.4%; in the experiment with SF-295 CNS it was -13.8% (active). Further, the growth is 8.12% (active) in the experiment with SF-539 CNS, -3.98% (active) with UACC-257 melanoma and 12.2% with M14 melanoma.
With `Cc1ccc(/C=C/C(=O)c2ccc(NC(=O)CSc3nnc(-c4c[nH]c5ccccc45)n3-c3ccccc3)cc2)c(C)c1`, the growth is 41.1% in the experiment with DU-145 prostate; 35.4% in the experiment on K-562 leukemia; -71.7% (active) in the experiment with MALME-3M melanoma; 21.9% in the experiment on MDA-MB-231 breast; 72.3% in the experiment on SF-268 CNS; 66.1% in the experiment on SF-295 CNS. Further, the growth in the experiment on SF-539 CNS is -95.3% (active); with UACC-257 melanoma it was 90.2%; in the experiment on M14 melanoma, 53.5%.
Take `COc1ccc(CN2[C@@H](C(=O)NCc3ccc(C(=O)NO)cc3)Cc3c([nH]c4ccccc34)[C@@H]2C2CC2)cc1`: the growth with DU-145 prostate is 15.8%; in the experiment with K-562 leukemia, 6.95% (active); with MALME-3M melanoma, 12.8%; in the experiment on MDA-MB-231 breast, 5.56% (active); in the experiment on SF-268 CNS, 20.9%; in the experiment with SF-295 CNS, 3.12% (active). For the same compound, the values for the growth with SF-539 CNS and with UACC-257 melanoma were 15.3% and 36.3%, respectively.
As to `COc1cccc(-c2ccnc(/N=C(\N)Nc3ccc(S(=O)(=O)Nc4nc(C)cc(C)n4)cc3)n2)c1`, the growth in the experiment with DU-145 prostate was 111%; in the experiment with K-562 leukemia, 92%; in the experiment on MALME-3M melanoma, 98%; in the experiment on MDA-MB-231 breast, 95.9%; in the experiment on SF-268 CNS it was 104%; in the experiment on SF-295 CNS it was 93.7%. In addition, the growth in the experiment on SF-539 CNS was 95.2%; in the experiment with UACC-257 melanoma it was 111%; in the experiment on M14 melanoma it was 114%.
Consider `CCCSc1nc(NC2CC2)c(C#N)c(-c2ccc(OC)cc2)n1`, for which the growth was 98.1% with DU-145 prostate; 92.4% with K-562 leukemia; 134% with MALME-3M melanoma; 85% in the experiment on MDA-MB-231 breast; 80.9% with SF-268 CNS; 78.7% in the experiment with SF-295 CNS. Besides, the growth is 85.6% with SF-539 CNS and 107% in the experiment with UACC-257 melanoma.
Regarding `O=C(CSc1nnc(-c2ccc3nc(-c4ccccc4)[nH]c3c2)o1)Nc1ccc(Cl)cc1`, the growth with DU-145 prostate was 73.6%; in the experiment on K-562 leukemia it was 16.7%; in the experiment with MALME-3M melanoma, 44%; in the experiment with MDA-MB-231 breast, 27.4%; in the experiment on SF-268 CNS it was 59.6%; in the experiment on SF-295 CNS it was -14.9% (active). The growth in the experiment on SF-539 CNS was 23.4%; in the experiment with UACC-257 melanoma, 75.3%; in the experiment with M14 melanoma, 39.7%.
Regarding `COc1cccc2nc(Nc3ccc(F)c(NC(=O)c4ccc(CN5CCN(C)CC5)c(C(F)(F)F)c4)c3)ccc12`, the growth with DU-145 prostate was 6.64% (active); with K-562 leukemia, -70.8% (active); with MALME-3M melanoma, -91.3% (active); in the experiment with MDA-MB-231 breast, -37.8% (active); in the experiment on RXF 393 renal, -27.1% (active); with SF-268 CNS, 22.2%. In addition, the growth in the experiment on SF-295 CNS was -84% (active); with SF-539 CNS, -93.6% (active); in the experiment with UACC-257 melanoma, -66.5% (active); with M14 melanoma, -12% (active).
For the compound `C#CCNC(=O)CCC(=O)OC[C@]12CC[C@@H](C(=C)C)[C@@H]1C1CC[C@@H]3[C@@]4(C)CCCNC(C)(C)[C@@H]4CC[C@@]3(C)[C@]1(C)CC2` (stereo partly drawn), the growth is 17.8% in the experiment with DU-145 prostate; 3.14% (active) in the experiment with K-562 leukemia; -93.6% (active) with MALME-3M melanoma; -47.9% (active) with MDA-MB-231 breast; 42.8% with SF-268 CNS; -85.5% (active) in the experiment on SF-295 CNS. For the same compound, the figures for the growth with SF-539 CNS and in the experiment on UACC-257 melanoma were -99.3% (active) and -78.4% (active), respectively.
For the compound `COc1ccc(NC(=O)CSc2nnc(-c3ccc4nc(-c5ccc(Cl)cc5)[nH]c4c3)o2)cc1`, the growth is 55.4% in the experiment on DU-145 prostate; 14.7% with K-562 leukemia; -81.7% (active) in the experiment on MALME-3M melanoma; 20.5% in the experiment with MDA-MB-231 breast; 48% in the experiment on SF-268 CNS; 26.1% with SF-295 CNS. Further, the growth is 50.5% with SF-539 CNS, 71.5% in the experiment on UACC-257 melanoma and 14.8% with M14 melanoma.
`O=c1[nH]c2ccccc2cc1CSc1ccc(Nc2nccc(-c3ccc(C(F)(F)F)cc3)n2)cc1`: the growth is 32.3% with DU-145 prostate; 54.9% with K-562 leukemia; 6.21% (active) in the experiment on MALME-3M melanoma; 11.9% in the experiment with MDA-MB-231 breast; 40.4% in the experiment on SF-268 CNS; -62.6% (active) in the experiment with SF-295 CNS. Also, the growth in the experiment on SF-539 CNS is 12%; in the experiment on UACC-257 melanoma it was 90%; with M14 melanoma, 80.1%.
